Compound activity deposited in PubChem by National Center for Advancing Translational Sciences (NCATS).
WRN helicase inh: blocks human WRN helicase | WRN helicase unwinding, fluorescent forked duplex, kinetic | AID 651768 | Potency, µM (titrated, usually from 114 µM), inactives show top-dose activity change, negative = inhibition, hits mostly inhibitors | actives 0.46% (n = 360,000); further: nearly all actives have a fitted effect of over 55% in size
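Enzyme (20 nM final) and test compound sit together 15 min at room temperature before substrate addition. Substrate is a single-forked duplex oligonucleotide (100 nM) labelled with fluorophore and quencher, with 2 mM ATP; helicase unwinding raises red fluorescence, read kinetically.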
L3MBTL1 inh: blocks human L3MBTL1; Q9Y468; AlphaScreen L3MBTL1–H3K9me1 peptide binding; Potency, µM (series often up to 57.1 µM), without a hit: top-dose activity, negative = inhibition, hits mostly inhibitors; actives 0.66% (n = 230,000); AID 485360; further: nearly all actives have a fitted effect of over 60% in size
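AlphaScreen proximity signal between nickel-chelate acceptor and streptavidin donor beads (final 10 ug/mL) reports binding of 50 nM L3MBTL1 to 75 nM biotin-H3 K9me1 peptide; complex incubated with compounds 30 min at room temperature; cefsulodin titration as control.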
APEX1 inh: APE1 (human) endonuclease inhibition; recombinant APE1, TAMRA/BHQ-2 abasic DNA cleavage fluorescence; actives 0.35% (n = 350,000); Potency, µM (top dose mostly 65.8 µM), for inactives: at the highest dose activity change, negative = inhibition, most hits filed as inhibitors; AID 2517; P27695;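 further: plate controls were vehicle for no effect and reference inhibitor for full effect; nearly all actives have a fitted effect of over 55% in size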
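Quantitative HTS: incision of a TAMRA/BHQ-2 double-stranded substrate bearing a tetrahydrofuran abasic site by 0.75 nM APE1 raises fluorescence. Substrate 50 nM final, added after 15 min compound preincubation at room temperature; progress as third-minus-first kinetic read difference.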
FEN1 inh: blocks human flap endonuclease 1; P39748; Recombinant FEN1 flap cleavage, fluorescence, 15 min; Potency, µM (highest dose often 114 µM), without a hit: at the top dose activity change, negative = inhibition, most hits filed as inhibitors; actives 0.35% (n = 390,000); AID 588795; further: nearly all actives have a fitted effect of over 65% in size
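Recombinant FEN1 (10 nM) was preincubated with pin-transferred compounds for 15 min at room temperature, then flap DNA substrate (50 nM final) was added. Plates were read at 0 and 15 min, and normalized concentration–response data were fitted to a four-parameter Hill equation.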
BLM inh-1: Bloom syndrome helicase (human) inhibition; recombinant BLM DNA unwinding, fluorescence dequenching; Potency, µM (top dose mostly 56.1 µM), for the others: top-dose activity change, negative = inhibition, actives largely listed as inhibitors; actives 0.2% (n = 350,000); AID 2528;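 further: plate controls were vehicle for no effect and no enzyme for full effect; nearly all actives have a fitted effect of over 35% in size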
Target sequence (P54132 whole entry, looked up): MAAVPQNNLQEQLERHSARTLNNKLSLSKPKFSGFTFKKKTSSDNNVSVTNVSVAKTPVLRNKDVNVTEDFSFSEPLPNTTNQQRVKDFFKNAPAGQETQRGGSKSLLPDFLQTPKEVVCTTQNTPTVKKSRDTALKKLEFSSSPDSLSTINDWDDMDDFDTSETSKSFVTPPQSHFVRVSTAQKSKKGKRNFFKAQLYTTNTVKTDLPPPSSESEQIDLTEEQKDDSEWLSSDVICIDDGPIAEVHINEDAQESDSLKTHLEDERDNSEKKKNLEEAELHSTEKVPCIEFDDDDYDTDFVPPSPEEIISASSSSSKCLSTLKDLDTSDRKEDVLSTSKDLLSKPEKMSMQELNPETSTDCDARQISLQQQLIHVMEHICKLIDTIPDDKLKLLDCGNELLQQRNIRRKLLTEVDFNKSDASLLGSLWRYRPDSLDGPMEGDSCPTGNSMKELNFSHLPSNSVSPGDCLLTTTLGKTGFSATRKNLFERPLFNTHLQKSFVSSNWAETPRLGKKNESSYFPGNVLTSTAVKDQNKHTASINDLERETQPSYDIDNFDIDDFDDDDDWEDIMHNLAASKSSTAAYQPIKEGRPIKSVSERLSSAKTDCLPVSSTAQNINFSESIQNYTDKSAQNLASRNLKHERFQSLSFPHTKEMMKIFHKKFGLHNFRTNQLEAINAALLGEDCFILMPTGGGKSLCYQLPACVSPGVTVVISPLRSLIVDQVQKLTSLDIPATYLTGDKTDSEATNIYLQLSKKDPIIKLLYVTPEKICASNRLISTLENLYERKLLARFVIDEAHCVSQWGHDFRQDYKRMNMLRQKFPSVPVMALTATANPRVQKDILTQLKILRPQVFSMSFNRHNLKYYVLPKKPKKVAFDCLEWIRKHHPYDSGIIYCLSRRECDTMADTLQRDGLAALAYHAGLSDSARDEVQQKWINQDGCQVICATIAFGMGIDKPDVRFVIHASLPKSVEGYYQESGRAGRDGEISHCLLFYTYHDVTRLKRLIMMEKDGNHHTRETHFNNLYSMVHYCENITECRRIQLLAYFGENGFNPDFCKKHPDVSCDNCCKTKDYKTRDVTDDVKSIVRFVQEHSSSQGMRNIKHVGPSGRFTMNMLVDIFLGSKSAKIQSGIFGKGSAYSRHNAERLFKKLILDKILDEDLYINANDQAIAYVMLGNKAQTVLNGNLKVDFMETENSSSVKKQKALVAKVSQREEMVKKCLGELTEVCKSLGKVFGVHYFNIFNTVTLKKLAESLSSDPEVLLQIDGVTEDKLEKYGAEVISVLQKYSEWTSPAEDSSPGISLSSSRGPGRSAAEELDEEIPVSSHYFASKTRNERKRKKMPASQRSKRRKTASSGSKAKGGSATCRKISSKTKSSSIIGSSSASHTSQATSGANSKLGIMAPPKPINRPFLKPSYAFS
RECQ1 inh-1: inhibitors of human RECQ1 DNA helicase. P46063. RECQ1 DNA unwinding, red fluorescence kinetic read. Potency, µM (top dose mostly 57.3 µM), without a hit: at the highest dose activity, negative = inhibition, most hits filed as inhibitors. actives 0.54% (n = 240,000);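 further: plate controls were vehicle for no effect and no enzyme for full effect; nearly all actives have a fitted effect of over 30% in size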
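50 nM RECQ1T1 preincubated 15 min with compound in Tris pH 8.0 buffer with MgCl2, DTT, Tween-20 and 2.5 ug/ml poly(dI-dC); started with 200 nM TAMRA/BHQ-2 forked duplex and 2 mM ATP. Unwinding read as fluorescence (525/598 nm), two reads 2 h apart.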
BLM inh-2: confirmation of inhibitors of human Bloom syndrome helicase BLM; shares compounds with BLM inh-1; BLM DNA unwinding, fluorescence quenching, biochemical; Potency, µM, for the others: max response, negative = inhibition, hits mostly inhibitors; actives 40% (n = 220); AID 2585;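 further: strand separation dequenches TAMRA so unwinding raises red fluorescence; series mostly up to about 69 µM; nearly all actives have a fitted effect of over 45% in size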
RECQ1 inh conf: confirmation of human RECQ1 helicase inhibitors; RECQ1 helicase DNA unwinding, fluorescence; actives 28% (n = 610); AID 2708; shares compounds with RECQ1 inh-1; Potency, µM (highest dose often 229 µM), for the others: at the highest dose activity change, negative = inhibition, usual class: inhibitors; further: nearly all actives have a fitted effect of over 45% in size
ADP FP counter: ADP displacement flagged in RECQ1 inhibitor counter-screen. actives 27% (n = 530). shares compounds with RECQ1 inh-1. ADP fluorescence polarization displacement counterscreen. Potency, µM (highest dose often 228 µM), inactives show top-dose activity change, negative = inhibition, hits mostly inhibitors; further: nearly all actives have a fitted effect of over 45% in size
RECQ1 inh-2: confirmation of human RECQ1 helicase inhibitors; shares compounds with RECQ1 inh-1; recombinant RECQ1 DNA unwinding, red fluorescence; Potency, µM (titrated, usually from 119 µM), inactives show at the top dose activity, negative = inhibition, hits mostly inhibitors; actives 15% (n = 1,100); further: nearly all actives have a fitted effect of over 50% in size
* hit, by the source's call; i = inactive; ? = inconclusive; . = no result given; ! = not confirmed by another sample; [ ] = remark or other dose. This is a sample that favours compounds with a hit; in the whole collection about 1% have one here. The call rests on the fitted dose curve; in most records, active means well fitted curve in the direction sought with a large enough effect; inconclusive means small, poorly fitted or top-dose-only effect, or another doubt; inactive means no such curve, though single readings can be large; an effect the other way counts as inactive or inconclusive. Unless noted, on the % scale 0 is the no-effect control and ±100 the full control effect; potency means the concentration at half of the fitted maximal effect.

SMILES	WRN helicase inh	L3MBTL1 inh	APEX1 inh	FEN1 inh	BLM inh-1	RECQ1 inh-1	BLM inh-2	RECQ1 inh-2	others
Cc1onc(-c2ccccc2)c1C(=O)N1CCC(C)(C(=O)O)C1 (stereo not given)	2%	.	.	.	.	.	.	.
Cc1ccc(NC(=O)CSc2nccn2C2CCCC2)cc1Cl	.	.	.	-8%	-2%	.	.	.
O=C(COc1ccc([N+](=O)[O-])cc1)Nc1nnc(-c2cccnc2)s1	-18%[57.1 µM]	?	?	?	16µM*	?	?	?
COc1ccc(C=C2CS(=O)(=O)CC(=Cc3ccc(OC)cc3)C2=O)cc1	-1%	.	.	.	.	.	.	.
Cc1ccc(NC(=O)CSc2nc(-c3cccs3)nc3cc(=O)[nH]n23)cc1C	.	?	6%	-2%	-2%	.	.	.
COc1ccc(C(=O)C2CCCN(C(=O)CCc3scnc3C)C2)c(C)c1 (stereo not given)	3%	-23%	24%	16%	28µM*	0%	2%	.
CN(C(=O)COc1ccc2ccc(=O)oc2c1)C1CCS(=O)(=O)C1 (stereo not given)	-28%	.	70%	2%	1%	.	.	.
COc1ccc(-c2noc(-c3cccnc3N3CCN(c4ccc(OC)cc4)CC3)n2)cc1	.	.	.	15%	0%	.	.	.
Nc1ccc(N2CCCCC2)c2nonc12	?	?	-3%	?	22µM*	?	1%	-2%
O=C(CSc1ccccn1)Nc1ccc2c(c1)C(=O)c1ccccc1C2=O	40µM*	-3%	?	?	25µM*	-1%	?	.
COc1cc2nc(N3CCOCC3)nc(NC3CC3)c2cc1OC	.	.	.	-16%	.	.	.	.
Oc1ccc([C@@H]2CNCCc3c2cc(O)c(O)c3Cl)cc1	.	.	?	.	?	?	?	.	RECQ1 inh conf=?;ADP FP counter=7.1µM*
CC(=O)Nc1ccc(S(=O)(=O)/N=C2/NC(=O)/C(=C\c3ccco3)S2)cc1	-2%[11.6 µM]	.	?	-31%	0%	?	.	-24%
c1ccc(C(O[C@H]2CCCN(CCc3ccc4c(c3)OCO4)C2)c2ccccc2)cc1	.	.	-4%	.	.	.	.	.
COc1cccc(-c2cnc3c(NC=O)cc(-c4cccc(NC(C)=O)c4)cn23)c1	-8%[57.1 µM]	.	.	.	.	.	.	.
CCC(CNc1cc(OC)cc2cccnc12)NC1CCCCC1 (stereo not given)	3%	-25%	-2%	?	8.9µM*	?	8%	.
O=C(O)c1ccccc1/C=N/NC(=O)c1cc(-c2ccco2)nc2ccccc12	?	?	22µM*	?	14µM*	22µM*	?	.	RECQ1 inh conf=40µM*;ADP FP counter=40µM*
CCC(=O)O[C@H]1C(O[C@@H]2C(C)[C@H](O[C@H]3C[C@@](C)(OC)C(O)C(C)O3)C(C)C(=O)OC(CC)[C@@](C)(O)C(O)[C@H](C)C(=O)C(C)C[C@]2(C)O)OC(C)CC1N(C)C (stereo not given in full)	.	.	.	.	28µM*	11µM*	43µM*	.	RECQ1 inh conf=36µM*
